An excerpt weighted towards active compounds, which were near 3.8% of everything screened.
PAFAH2 FP inh: inhibitors of human PAFAH2; 0.99% of 340,000 active; recombinant PAFAH2, FP-rhodamine activity probe, fluorescence polarization; inhibition, % at 3.39 µM; Q99487;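 active = inhibition above the mean over all tested compounds plus 3 SD, cut at about 30% in these data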;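 note: inhibitors block probe labeling of enzyme so polarization drops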
PfM18AAP inh: blocks P. falciparum M18 aspartyl aminopeptidase; recombinant PfM18AAP, H-Glu-NHMec fluorogenic cleavage; inhibition, % at 7.35 µM; 1.2% of 290,000 active;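 active = inhibition above the campaign mean inhibition over all tested compounds plus 3 SD, cut at about 28% in these data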
PAFAH1B2 inh: blocks human PAF acetylhydrolase 1b catalytic subunit 2; 1.2% of 340,000 active; P68402; AID 492953; recombinant PAFAH1B2, FP-rhodamine activity probe, fluorescence polarization; inhibition, % at 3.39 µM;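 active = inhibition above the mean of all tested compounds plus 3 SD, cut at about 24% in these data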
Target sequence (P68402 whole entry, looked up): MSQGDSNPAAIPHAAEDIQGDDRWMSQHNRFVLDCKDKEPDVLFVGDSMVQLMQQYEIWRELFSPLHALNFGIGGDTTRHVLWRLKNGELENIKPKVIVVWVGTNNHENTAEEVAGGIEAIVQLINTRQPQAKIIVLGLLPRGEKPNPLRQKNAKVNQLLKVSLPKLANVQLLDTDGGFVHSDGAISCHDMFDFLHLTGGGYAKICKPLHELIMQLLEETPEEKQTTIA
pPAFAH FP inh: inhibitors of human plasma PAF acetylhydrolase (pPAFAH); inhibition, % at 3.39 µM; Q13093; recombinant pPAFAH, FP-rhodamine probe fluorescence polarization; 1.5% of 330,000 active;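 active = inhibition above the mean inhibition across the screen plus 3 SD, cut at about 25% in these data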;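 note: inhibitors block binding of the rhodamine activity-based probe so polarization drops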
PAFAH1B3 FP inh: blocks human PAF acetylhydrolase 1B catalytic subunit 3; Q15102; AID 492972; 0.28% of 340,000 active; inhibition, % at 3.39 µM; recombinant PAFAH1B3, FP-rhodamine probe, fluorescence polarization;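 active = inhibition above the screen-wide average of all tested compounds plus 3 SD, cut at about 25% in these data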
Target sequence (Q15102 whole entry, looked up): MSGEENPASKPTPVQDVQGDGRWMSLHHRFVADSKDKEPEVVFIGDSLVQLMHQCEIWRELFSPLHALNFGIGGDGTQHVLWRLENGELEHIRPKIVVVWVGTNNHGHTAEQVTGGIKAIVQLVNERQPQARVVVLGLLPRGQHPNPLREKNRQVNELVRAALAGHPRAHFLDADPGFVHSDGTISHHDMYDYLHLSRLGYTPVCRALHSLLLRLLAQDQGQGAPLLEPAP
DSG3 Ab inh: blocks pemphigus antibody binding to human desmoglein-3. P32926. DSG3-coupled beads, scFv-anti-DSG3-GFP binding, flow cytometry; hits give low values. binding (percent of control), % at 10 µM. 0.48% of 310,000 active. AID 588358;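 active = binding more than 3 SD below its plate's average and above zero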;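 note: hits lower antibody fragment binding to DSG3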
Numbers stand for hits.

For CCC1C(c2cc(OC)c(OC)c(OC)c2)c2cc3c(cc2OC1N1CCCC1)OCO3 (stereo unspecified) the results were PAFAH2 FP inh inactive, PAFAH1B2 inh inactive, PAFAH1B3 FP inh inactive and DSG3 Ab inh inactive.
O=P(O)(Oc1ccccc1)OC(c1ccccc1)C(F)(F)C(F)(F)F (stereo unspecified) was read as PAFAH2 FP inh inactive, PfM18AAP inh inactive, PAFAH1B2 inh 77, pPAFAH FP inh inactive, PAFAH1B3 FP inh inactive and DSG3 Ab inh inactive.
COC(=O)Cn1cc(/C=C2\C(=O)NC(=O)N(c3ccccc3)C2=O)c2ccccc21 was read as PAFAH2 FP inh inactive, PfM18AAP inh inactive, PAFAH1B2 inh inactive, pPAFAH FP inh inactive, PAFAH1B3 FP inh inactive and DSG3 Ab inh inactive.
`O=S(=O)(c1cccc(C(F)(F)F)c1)N1Cc2ccccc2-n2nncc2C1` gave DSG3 Ab inh inactive.
Cn1cccc1/C=C1\C(=O)NC(=O)N(Cc2ccccc2)C1=O was read as PAFAH2 FP inh inactive, PfM18AAP inh inactive, PAFAH1B2 inh inactive, pPAFAH FP inh inactive, PAFAH1B3 FP inh inactive and DSG3 Ab inh inactive.
Cn1cccc1/C=C1/C(=O)NC(=O)N(Cc2ccc(F)cc2)C1=O was read as PAFAH2 FP inh inactive, PfM18AAP inh inactive, PAFAH1B2 inh 29, pPAFAH FP inh inactive, PAFAH1B3 FP inh inactive and DSG3 Ab inh inactive.
Screening COCCNC(=O)Cn1cc(C=C2C(=O)NC(=O)NC2=O)c2ccccc21 returned PAFAH2 FP inh inactive, PfM18AAP inh 31, PAFAH1B2 inh inactive, pPAFAH FP inh inactive, PAFAH1B3 FP inh inactive and DSG3 Ab inh inactive.
Screening CCCCC(=O)N/N=C/c1c(O)n(Cc2ccco2)c(=O)[nH]c1=O returned PAFAH2 FP inh inactive, PfM18AAP inh inactive, PAFAH1B2 inh inactive, pPAFAH FP inh inactive, PAFAH1B3 FP inh inactive and DSG3 Ab inh inactive.
For CC[N+]12CCC(CC1)C(C(O)(c1ccccc1)c1ccccc1)C2 (stereo unspecified) the results were PAFAH2 FP inh inactive, PfM18AAP inh inactive, PAFAH1B2 inh inactive, pPAFAH FP inh inactive, PAFAH1B3 FP inh inactive and DSG3 Ab inh inactive.
For CN(C)[C@@H]1C(=O)C(C(N)=O)=C(O)[C@@]2(O)C(=O)C3=C(O)c4c(O)cccc4[C@@](C)(O)[C@H]3C[C@@H]12 the results were pPAFAH FP inh 73.
O=S(=O)(c1ccccc1)N1Cc2ccccc2-n2nncc2C1 was read as DSG3 Ab inh inactive.
O=C1NC(=O)N(Cc2ccco2)C(=O)/C1=C/c1cccn1CCOc1ccccc1Cl was read as PAFAH2 FP inh inactive, PfM18AAP inh inactive, PAFAH1B2 inh inactive, pPAFAH FP inh 26, PAFAH1B3 FP inh inactive and DSG3 Ab inh inactive.
`O=C(N/N=C/c1c(O)n(Cc2ccco2)c(=O)[nH]c1=O)c1ccccc1O` gave PAFAH2 FP inh 35, PfM18AAP inh inactive, PAFAH1B2 inh inactive, pPAFAH FP inh 30, PAFAH1B3 FP inh inactive and DSG3 Ab inh inactive.
C[N+]12CCC(CC1)C(C(O)(c1cccc(Cl)c1)c1cccc(Cl)c1)C2 (stereo unspecified) was read as PAFAH2 FP inh inactive, PfM18AAP inh inactive, PAFAH1B2 inh inactive, pPAFAH FP inh inactive, PAFAH1B3 FP inh inactive and DSG3 Ab inh 82.
`Cn1cccc1/C=C1/C(=O)NC(=O)N(Cc2ccccc2)C1=O` gave PAFAH2 FP inh inactive, PfM18AAP inh inactive, PAFAH1B2 inh inactive, pPAFAH FP inh inactive, PAFAH1B3 FP inh inactive and DSG3 Ab inh inactive.
Screening O/N=C1\CCC2CN(C3CCCCC3)CC2C1 (stereo unspecified) returned PAFAH2 FP inh inactive, PfM18AAP inh inactive, PAFAH1B2 inh inactive, pPAFAH FP inh inactive, PAFAH1B3 FP inh inactive and DSG3 Ab inh 12.
`O=C(N/N=C/c1c(O)n(C2CCCCC2)c(=S)[nH]c1=O)c1ccccc1O` gave PAFAH2 FP inh inactive, PfM18AAP inh inactive, PAFAH1B2 inh inactive, pPAFAH FP inh 32, PAFAH1B3 FP inh inactive and DSG3 Ab inh inactive.
O=C(N/N=C/c1c(O)n(C2CCCCC2)c(=S)[nH]c1=O)c1ccccc1 was read as PAFAH2 FP inh inactive, PfM18AAP inh inactive, PAFAH1B2 inh inactive, pPAFAH FP inh inactive and PAFAH1B3 FP inh inactive.
Screening Cc1cc(OCC(=O)NC(Cc2ccc(Cl)cc2)C(=O)O)c2c3c(c(=O)oc2c1)CCCC3 (stereo unspecified) returned PAFAH2 FP inh inactive, PfM18AAP inh inactive, PAFAH1B2 inh 30, pPAFAH FP inh inactive, PAFAH1B3 FP inh inactive and DSG3 Ab inh inactive.

Screening data: PubChem, several laboratories
